Data from PubChem BioAssay.
For some of these results: Results with a measured potency or affinity are listed apart. Calls of active or inactive are those of the source. Unless noted, no rule for the calls is given here.

Assays:
[1] = antimalarial activity against Dd2 strain (AID 2302;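 active = growth inhibition above 50% at the single 2 µM test dose, taken to imply half-maximal potency below 2 µM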;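 also: 0% = DMSO untreated growth and 100% = chloroquine plus artemisinin killed control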); details: P. falciparum Dd2 in RBCs, LDH growth readout, 72 h; at 2 µM; stronger effect = higher value
[2] = human hepatoma cell viability loss – ATP luminescence, cytotoxicity control for P. falciparum antimalarial project, primary screen (AID 2303;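 active = inhibition above 50%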;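 also: 0% = DMSO wells and 100% = digitonin-killed cells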); details: HepG2 viability, 24-48 h, at 10 µM, stronger effect = higher value
[3] = biological target: L-lactate dehydrogenase (Plasmodium falciparum (isolate CDC / Honduras)) (UniProt Q27743); test: PfLDH activity inhibition – cell lysate, 3D7 strain, counter-screen for P. falciparum growth inhibition project (AID 2304);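 also: 0% = vehicle and 100% = reference inhibitor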; details: P. falciparum 3D7 crude extract, LDH APAD/NBT absorbance; at 2 µM; stronger effect = higher value
Chain of L-lactate dehydrogenase (Plasmodium falciparum (isolate CDC / Honduras)) (Q27743 whole entry, looked up): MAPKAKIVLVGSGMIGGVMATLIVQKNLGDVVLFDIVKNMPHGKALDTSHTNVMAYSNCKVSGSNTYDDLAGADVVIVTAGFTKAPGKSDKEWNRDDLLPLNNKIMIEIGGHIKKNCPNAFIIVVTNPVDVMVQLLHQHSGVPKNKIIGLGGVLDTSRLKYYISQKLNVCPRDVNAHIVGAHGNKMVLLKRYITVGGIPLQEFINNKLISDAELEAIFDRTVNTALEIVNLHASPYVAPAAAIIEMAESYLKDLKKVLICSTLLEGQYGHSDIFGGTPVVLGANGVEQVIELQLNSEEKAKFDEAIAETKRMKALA

[4] = inhibition of 3D7 malaria parasite growth – strain 3D7 (AID 2306);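 also: 0% = DMSO wells and 100% = chloroquine plus artemisinin control wells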; details: P. falciparum 3D7 erythrocytic growth, LDH absorbance, 72 h; at 2 µM; stronger effect = higher value
[5] = biological target: Calcium-dependent protein kinase 1 (Plasmodium falciparum (isolate 3D7)) (UniProt P62344); test: PfCDPK1 kinase inhibitors, biochemical, TCAMS library (AID 1159585; cut-off not given, nearly all actives have IC50 up to about 0.98 µM;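 also: inhibitors leave more ATP so luminescence rises with inhibition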); details: recombinant PfCDPK1, Kinase-Glo ATP depletion luminescence
Chain of Calcium-dependent protein kinase 1 (Plasmodium falciparum (isolate 3D7)) (P62344 whole entry, looked up): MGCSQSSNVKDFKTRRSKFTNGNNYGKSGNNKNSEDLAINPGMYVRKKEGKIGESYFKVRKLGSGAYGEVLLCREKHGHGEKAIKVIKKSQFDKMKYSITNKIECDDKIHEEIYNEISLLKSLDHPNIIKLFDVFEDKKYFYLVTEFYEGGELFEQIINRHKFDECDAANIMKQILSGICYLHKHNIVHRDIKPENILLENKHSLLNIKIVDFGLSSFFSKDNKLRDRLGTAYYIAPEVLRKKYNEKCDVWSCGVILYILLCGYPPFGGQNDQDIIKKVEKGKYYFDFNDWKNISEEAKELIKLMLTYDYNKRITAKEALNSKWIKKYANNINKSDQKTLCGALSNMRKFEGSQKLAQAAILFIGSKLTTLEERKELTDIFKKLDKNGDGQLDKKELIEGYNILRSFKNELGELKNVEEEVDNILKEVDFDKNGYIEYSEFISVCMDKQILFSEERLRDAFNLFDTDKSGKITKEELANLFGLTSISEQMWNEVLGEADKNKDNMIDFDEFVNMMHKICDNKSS

[6] = biological target: Plasmodium falciparum protein kinase 6 (PK6, PF3D7_1337100) (UniProt Q8IDW1); test: PfPK6 kinase inhibitors, biochemical, TCAMS library (AID 1159586); details: recombinant PfPK6, Kinase-Glo ATP depletion luminescence
Chain of Plasmodium falciparum protein kinase 6 (PK6, PF3D7_1337100) (Q8IDW1 1-305): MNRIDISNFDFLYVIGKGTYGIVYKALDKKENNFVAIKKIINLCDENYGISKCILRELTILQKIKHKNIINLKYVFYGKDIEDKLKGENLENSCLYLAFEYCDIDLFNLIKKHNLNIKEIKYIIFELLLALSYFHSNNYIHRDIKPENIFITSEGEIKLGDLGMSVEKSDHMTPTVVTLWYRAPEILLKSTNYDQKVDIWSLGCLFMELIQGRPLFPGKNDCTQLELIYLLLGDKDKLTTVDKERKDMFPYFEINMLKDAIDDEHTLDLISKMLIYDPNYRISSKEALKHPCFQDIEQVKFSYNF

[7] = biological target: Protein kinase 7 (PK7), Plasmodium falciparum 3D7 (PF3D7_0213400) (UniProt Q7YTF7); test: inhibition of Plasmodium PK7 catalytic activity – biochemical, TCAMS antimalarial set, Kinase-Glo luminescence (AID 1159587); details: recombinant PfPK7, Kinase-Glo ATP depletion luminescence
Chain of Protein kinase 7 (PK7), Plasmodium falciparum 3D7 (PF3D7_0213400) (Q7YTF7 1-343): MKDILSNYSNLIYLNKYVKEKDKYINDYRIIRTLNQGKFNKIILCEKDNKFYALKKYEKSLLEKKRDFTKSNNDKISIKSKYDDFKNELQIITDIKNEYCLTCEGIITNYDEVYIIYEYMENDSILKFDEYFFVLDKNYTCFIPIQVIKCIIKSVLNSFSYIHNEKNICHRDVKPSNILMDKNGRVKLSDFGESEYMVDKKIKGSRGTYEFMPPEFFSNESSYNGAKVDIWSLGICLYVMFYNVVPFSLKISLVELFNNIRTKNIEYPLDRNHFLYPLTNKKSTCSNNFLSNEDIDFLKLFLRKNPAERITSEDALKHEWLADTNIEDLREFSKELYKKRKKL

[8] = biological target: Calcium-dependent protein kinase 4 (Plasmodium falciparum (isolate 3D7)) (UniProt Q8IBS5); test: PfCDPK4 kinase inhibitors, biochemical, TCAMS library (AID 1159588; cut-off not given, nearly all actives have IC50 up to about 0.91 µM); details: recombinant PfCDPK4, Kinase-Glo ATP depletion luminescence
Chain of Calcium-dependent protein kinase 4 (Plasmodium falciparum (isolate 3D7)) (Q8IBS5 whole entry, looked up): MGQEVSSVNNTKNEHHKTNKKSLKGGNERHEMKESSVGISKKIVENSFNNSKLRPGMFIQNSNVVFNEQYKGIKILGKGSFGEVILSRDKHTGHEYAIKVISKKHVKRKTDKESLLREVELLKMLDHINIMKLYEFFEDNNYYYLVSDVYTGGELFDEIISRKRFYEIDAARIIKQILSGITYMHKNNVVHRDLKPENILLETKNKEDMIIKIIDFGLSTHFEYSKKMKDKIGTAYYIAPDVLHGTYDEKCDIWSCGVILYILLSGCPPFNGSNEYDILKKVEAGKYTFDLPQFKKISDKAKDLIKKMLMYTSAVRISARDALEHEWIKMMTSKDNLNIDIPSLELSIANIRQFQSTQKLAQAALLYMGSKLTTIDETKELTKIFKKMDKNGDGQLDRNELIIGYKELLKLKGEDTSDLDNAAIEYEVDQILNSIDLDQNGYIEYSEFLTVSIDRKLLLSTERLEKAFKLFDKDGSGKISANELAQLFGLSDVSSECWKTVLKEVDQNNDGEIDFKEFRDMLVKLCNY

CCCN(Cc1nnc(-c2cccs2)o1)C(=O)C1COc2ccccc2O1 (stereo not drawn)
inactive: growth inhibition [1] 49% | inhibition [2] 1% | inhibition [3] 0% | outcome [5] | outcome [6] | outcome [7] | outcome [8]
active: growth inhibition [4] 87%

COc1ccc(CN(C)CCCOc2ccc(NC(=O)C=Cc3ccc(C(C)(C)C)cc3)cc2)cc1OC
active: growth inhibition [1] 87% | growth inhibition [4] 101%
inactive: inhibition [2] 14% | inhibition [3] 2% | outcome [5] | outcome [6] | outcome [7] | outcome [8]

Cc1cc(-c2cccc(CNC3CCN(C)CC3)c2)ccc1S(=O)(=O)NCCN1CCCC1
active: growth inhibition [4] 100%
inactive: growth inhibition [1] 0% | inhibition [2] 18% | inhibition [3] 0% | outcome [5] | outcome [6] | outcome [7] | outcome [8]

CCOC(=O)NC1=NC(C)(C)N(OCc2ccc(Cl)c(Cl)c2)C(NC(=O)OCC)=N1
active: inhibition [2] 65% | growth inhibition [4] 98%
inactive: growth inhibition [1] 4% | inhibition [3] 2% | outcome [5] | outcome [6] | outcome [7] | outcome [8]

Cc1cc(NN=Cc2ccccn2)c2cc(C(F)(F)F)ccc2n1
inactive: inhibition [2] -10% | inhibition [3] -4% | outcome [5] | outcome [6] | outcome [7] | outcome [8]
active: growth inhibition [1] 100% | growth inhibition [4] 102%

NC(=O)c1ccc(NC(=O)CN(Cc2ccc(Cl)cc2)S(=O)(=O)c2ccccc2)cc1
inactive: inhibition [2] 2% | inhibition [3] 6% | outcome [5] | outcome [6] | outcome [7] | outcome [8]
active: growth inhibition [1] 75% | growth inhibition [4] 90%

O=C(CCc1cnc[nH]1)Nc1cccc(-c2ccc(-c3nc4ccc(F)cc4[nH]3)s2)c1
active: growth inhibition [1] 69% | growth inhibition [4] 101%
inactive: inhibition [2] 17% | inhibition [3] -3% | outcome [5] | outcome [6] | outcome [7] | outcome [8]

COc1ccccc1CNc1ncc(-c2ccsc2)c(-c2nccs2)n1
inactive: inhibition [2] 14% | inhibition [3] 2% | outcome [5] | outcome [6] | outcome [7] | outcome [8]
active: growth inhibition [1] 84% | growth inhibition [4] 91%

Cc1cccc2c3c([nH]c12)C1(CCN(CCc2ccccc2)CC1)NC(C(=O)NCc1ccccc1)C3 (stereo not drawn)
active: growth inhibition [1] 52% | growth inhibition [4] 86%
inactive: inhibition [2] 10% | inhibition [3] -9% | outcome [5] | outcome [6] | outcome [7] | outcome [8]

Nc1ncc(-c2ccsc2)c2ccc(-c3ccc4cn[nH]c4c3)cc12
active: growth inhibition [4] 95%
inactive: growth inhibition [1] 41% | inhibition [2] 18% | inhibition [3] 6% | outcome [5] | outcome [6] | outcome [7] | outcome [8]

COc1ccc(CN(C)CCCc2ccc(NC(=O)Cc3ccc4nc(-c5ccccc5)ccc4c3)cc2)cc1OC
inactive: growth inhibition [1] -2% | inhibition [2] 10% | inhibition [3] -3% | outcome [5] | outcome [6] | outcome [7] | outcome [8]
active: growth inhibition [4] 98%

CCN(CC)CCCC(C)Nc1ccnc2ccc(OC)cc12 (stereo not drawn)
inactive: growth inhibition [1] -3% | inhibition [2] 7% | inhibition [3] -2% | outcome [5] | outcome [6] | outcome [7] | outcome [8]
active: growth inhibition [4] 102%

Cc1cccc2[nH]c(-c3ccc(-c4cccc(CNCc5ccc(S(C)(=O)=O)cc5)c4)s3)nc12
active: growth inhibition [1] 91% | growth inhibition [4] 100%
inactive: inhibition [2] 31% | inhibition [3] -3% | outcome [5] | outcome [6] | outcome [7] | outcome [8]

Cc1cc(NC(=O)Nc2ccc(N(C)C)cc2)c2cc(Cl)ccc2n1
active: growth inhibition [1] 50% | growth inhibition [4] 100%
inactive: inhibition [2] -4% | inhibition [3] 3% | outcome [5] | outcome [6] | outcome [7] | outcome [8]

Cc1cc(NC(=O)CCN2CCN(c3cccc(Cl)c3Cl)CC2)ccc1N1CCN(C(C)C)CC1
active: inhibition [2] 82% | growth inhibition [4] 99%
inactive: growth inhibition [1] 8% | inhibition [3] 7% | outcome [5] | outcome [6] | outcome [7] | outcome [8]

CCc1c(C)nc(-n2nc(C)cc2NC(=O)CCc2ccccc2)[nH]c1=O
inactive: inhibition [2] 48% | inhibition [3] -1% | outcome [5] | outcome [6] | outcome [7] | outcome [8]
active: growth inhibition [1] 97% | growth inhibition [4] 97%

Cc1nc2nc(N)nc(N)c2c(C)c1Cc1ccc(C(F)(F)F)cc1
active: inhibition [2] 57% | growth inhibition [4] 96%
inactive: growth inhibition [1] 22% | inhibition [3] -2% | outcome [5] | outcome [6] | outcome [7] | outcome [8]

CCCc1cc(OC)c(CC2c3cc(O)c(Cl)cc3CCN2C)cc1OC (stereo not drawn)
inactive: inhibition [2] 19% | inhibition [3] -5% | outcome [5] | outcome [6] | outcome [7] | outcome [8]
active: growth inhibition [1] 99% | growth inhibition [4] 100%

CCOC(=O)NC1=NC(C)(C)N(OCCCOc2ccc(C)cc2C)C(NC(=O)OCC)=N1
inactive: inhibition [3] 7% | outcome [5] | outcome [6] | outcome [7] | outcome [8]
active: growth inhibition [1] 98% | inhibition [2] 63% | growth inhibition [4] 95%

OC(CNc1ccnc(Nc2cccc(Cl)c2)n1)c1ccc(C(F)(F)F)cc1 (stereo not drawn)
inactive: inhibition [2] 13% | inhibition [3] 5% | outcome [5] | outcome [6] | outcome [7] | outcome [8]
active: growth inhibition [1] 61% | growth inhibition [4] 101%

COc1ccc2nc(C)cc(NN=Cc3ccc([N+](=O)[O-])o3)c2c1
inactive: inhibition [2] 18% | inhibition [3] -5% | outcome [5] | outcome [6] | outcome [7] | outcome [8]
active: growth inhibition [1] 100% | growth inhibition [4] 100%

CNc1ccc(CNCc2ccc(-c3ccc(-c4nc5ccc(C(F)(F)F)cc5[nH]4)cc3)cc2)cc1
inactive: inhibition [3] -3% | outcome [5] | outcome [6] | outcome [7] | outcome [8]
active: growth inhibition [1] 98% | inhibition [2] 53% | growth inhibition [4] 101%

CC(C)Cc1nc(N2CCOCC2)c2nnn(Cc3ccccc3)c2n1
active: growth inhibition [1] 76% | growth inhibition [4] 98%
inactive: inhibition [2] 7% | inhibition [3] -2% | outcome [5] | outcome [6] | outcome [7] | outcome [8]

CC(CNc1nc(NCC(c2ccccc2)c2ccccc2)c2[nH]cnc2n1)c1ccccc1 (stereo not drawn)
inactive: growth inhibition [1] 24% | inhibition [2] 5% | inhibition [3] -8% | outcome [5] | outcome [6] | outcome [7] | outcome [8]
active: growth inhibition [4] 93%

Cn1cnc(CCNC(=O)c2ccc(-c3cccc(-c4nc5ccc(F)cc5[nH]4)c3)cc2)c1
inactive: growth inhibition [1] 24% | inhibition [2] 23% | inhibition [3] -5% | outcome [5] | outcome [6] | outcome [7] | outcome [8]
active: growth inhibition [4] 100%

CCC(C)OC(=O)C1=C(C)NC2=C(C(=O)CC(c3ccc(OC)c(OC)c3)C2)C1c1ccc(O)cc1 (stereo not drawn)
inactive: inhibition [2] 3% | inhibition [3] 6% | outcome [5] | outcome [6] | outcome [7] | outcome [8]
active: growth inhibition [1] 97% | growth inhibition [4] 101%

N=C(N)c1ccc(NCc2cccc(C(=O)O)c2)cc1
active: growth inhibition [1] 79% | growth inhibition [4] 84%
inactive: inhibition [2] 7% | inhibition [3] -2% | outcome [5] | outcome [6] | outcome [7] | outcome [8]

COc1ccc2nc3cc(Cl)ccc3c(NCCc3ccccc3)c2c1
active: growth inhibition [1] 82% | growth inhibition [4] 94%
inactive: inhibition [2] -1% | inhibition [3] 8% | outcome [5] | outcome [6] | outcome [7] | outcome [8]

Clc1ccc(CCNCCCCCCNCCc2ccc3c(c2)OCO3)cc1
active: growth inhibition [4] 91%
inactive: growth inhibition [1] 11% | inhibition [2] 23% | inhibition [3] 7% | outcome [5] | outcome [6] | outcome [7] | outcome [8]

COc1ccccc1NC(=O)Nc1ccc(-c2cccc(-c3nc4ccccc4[nH]3)c2)cc1
active: growth inhibition [4] 101%
inactive: growth inhibition [1] 25% | inhibition [2] 42% | inhibition [3] 0% | outcome [5] | outcome [6] | outcome [7] | outcome [8]

CC1=C(C(=O)Nc2cc3cn[nH]c3cc2F)C(c2cccc(O)c2F)CC(=O)N1 (stereo not drawn)
inactive: inhibition [2] 1% | inhibition [3] -2% | outcome [5] | outcome [6] | outcome [7] | outcome [8]
active: growth inhibition [1] 98% | growth inhibition [4] 97%

CCCN(C(=O)c1ccccc1C)c1nnc(-c2cccc(C)c2)s1
inactive: inhibition [2] 8% | inhibition [3] -4% | outcome [5] | outcome [6] | outcome [7] | outcome [8]
active: growth inhibition [1] 67% | growth inhibition [4] 91%

CC=CC(=O)N1CCN(c2nccc(-c3ccc(C(C)(C)C)cc3)n2)CC1
inactive: inhibition [2] 20% | inhibition [3] 0% | outcome [5] | outcome [6] | outcome [7] | outcome [8]
active: growth inhibition [1] 70% | growth inhibition [4] 95%

COc1ccc(-c2cccc(NC(=O)c3ccc(F)cc3)c2)cc1CN1CCCN(C)CC1
active: growth inhibition [4] 101%
inactive: growth inhibition [1] 35% | inhibition [2] 26% | inhibition [3] 2% | outcome [5] | outcome [6] | outcome [7] | outcome [8]

CCCOc1ccc(C(F)(F)F)cc1NC(=O)c1nc2nc(C)cc(C)n2n1
inactive: inhibition [2] 7% | inhibition [3] -4% | outcome [5] | outcome [6] | outcome [7] | outcome [8]
active: growth inhibition [1] 88% | growth inhibition [4] 90%

c1ccc(-c2nc3ccccc3[nH]2)c(Nc2ccnc3cc(-c4nccs4)ccc23)c1
inactive: inhibition [2] -4% | inhibition [3] 3% | outcome [5] | outcome [6] | outcome [7] | outcome [8]
active: growth inhibition [1] 98% | growth inhibition [4] 101%

CC(ON1C(N)=NC(N)=NC1(C)C)c1ccccc1 (stereo not drawn)
active: growth inhibition [1] 58% | inhibition [2] 65% | growth inhibition [4] 96%
inactive: inhibition [3] 0% | outcome [5] | outcome [6] | outcome [7] | outcome [8]

CC1(C)N=C(N)N=C(N)N1OCCCOc1cc(Cl)ccc1Cl
inactive: inhibition [3] -1% | outcome [5] | outcome [6] | outcome [7] | outcome [8]
active: growth inhibition [1] 96% | inhibition [2] 64% | growth inhibition [4] 96%

O=S(=O)(NCCN1CCCC1)c1cccc(-c2cccc(CNCc3ccc(F)cc3)c2)c1
inactive: inhibition [2] 41% | inhibition [3] 4% | outcome [5] | outcome [6] | outcome [7] | outcome [8]
active: growth inhibition [1] 73% | growth inhibition [4] 99%

O=C(Nc1cccc(-c2ccc(-c3nc4ccc(C(F)(F)F)cc4[nH]3)cc2)c1)Nc1ccc(Cl)c(Cl)c1
active: growth inhibition [1] 51% | inhibition [2] 93% | growth inhibition [4] 100%
inactive: inhibition [3] -2% | outcome [5] | outcome [6] | outcome [7] | outcome [8]

N#Cc1ccc(C=CC(=O)NC2CCC(CCN3CCc4ccc(-c5cnccn5)cc4CC3)CC2)cc1 (stereo not drawn)
inactive: inhibition [2] 37% | inhibition [3] -5% | outcome [5] | outcome [6] | outcome [7] | outcome [8]
active: growth inhibition [1] 87% | growth inhibition [4] 100%
